Compounds without any hit were thinned out: in the full panel of roughly 83,000, 20% have a hit.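 Assay: single dose, 48 h. Readout: percent growth (0 = no net growth; negative = cell death). Active: <10.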 Unmarked numbers belong to inactive results. Active and inactive are the calls of the source.
Tests used:
Assay in all cases: NCI-60 one-dose screen, 48 h (100 = growth as untreated, 0 = no growth, -100 = all killed)
Details in all cases: 10 µM unless noted
[1] = system: HCT-15 colon
[2] = system: HT29 colon
[3] = system: SNB-75 CNS
[4] = system: SNB-19 CNS
[5] = system: U251 CNS
[6] = system: PC-3 prostate
[7] = system: SK-MEL-5 melanoma
[8] = system: UACC-62 melanoma
[9] = system: LOX IMVI melanoma
[10] = system: SK-MEL-28 melanoma

| Structure (SMILES) | growth [1] | growth [2] | growth [3] | growth [4] | growth [5] | growth [6] | growth [7] | growth [8] | growth [9] | growth [10] |
| --- | --- | --- | --- | --- | --- | --- | --- | --- | --- | --- |
| O=c1c2ccccc2nc(COc2ccccc2)n1NS(=O)(=O)c1ccc(Cl)cc1 | 54.4% | 80% | 36.9% | 79.8% | 87.8% | 82.7% | 94.5% | 76.9% | 83.6% | 87.1% |
| CCC(NC(c1cc2cccc3ccc4cccc1c4c32)c1nnnn1C(C)(C)C)C1CCCCC1 (stereo not given) | 38.4% | 69.4% | 75.6% | 68.9% | 53.8% | 45.8% | 6.39% (active) | 49.6% | 47.6% | 80.3% |
| COc1ccc(/C=C/C(=O)c2cccc(NC(=O)CSc3nc4ccccc4c(=O)n3-c3ccccc3)c2)cc1OC | 89.5% | 112% | 86.2% | 93.4% | 101% | 97% | 99% | 89.9% | 91.5% | 115% |
| N#Cc1cccc(NC(=O)c2cc(-c3ccc(F)cc3F)ccc2O)c1 | 6.97% (active) | 94.9% | 3.99% (active) | 11.4% | 10.9% | 9.28% (active) | -74.3% (active) | -12.9% (active) | 1.22% (active) | 25% |
| Cc1cccc(/C=C/C(=O)Nc2ncc(Cc3cccc(C)c3)s2)c1 | 17.5% | 2.82% (active) | 8.11% (active) | 47.2% | 22.1% | 13% | -19% (active) | 14.8% | 23.3% | 49.8% |
| C=C(C)[C@@H]1CC[C@]2(C(=O)NCCCCCN(CCC#N)CCC#N)CC[C@]3(C)[C@H](CC[C@@H]4[C@@]5(C)CCC(=O)C(C)(C)[C@@H]5CC[C@]43C)[C@@H]12 | 105% | 108% | 62.1% | 107% | 115% | 92.3% | 99.5% | 84% | 87.8% | 108% |
| NS(=O)(=O)c1ccc(Nc2nc(N/N=C/c3c[nH]c4ccccc34)nc(Nc3ccccc3)n2)cc1 | 75.5% | 31.6% | 70.8% | 56.7% | 28.1% | 26% | 39.8% | 38.3% | -10.6% (active) | 45.9% |
| CN1CCN(Cc2ccc(NC(=O)c3cncc(C#Cc4cnc5ccc(N6CCN(C)CC6)nn45)c3)cc2C(F)(F)F)CC1 | -57% (active) | -41.6% (active) | -68.9% (active) | -29.3% (active) | -96.7% (active) | -18.6% (active) | 90.5% | 92.2% | -93.1% (active) | 82% |
| COc1cc(-c2nn(C(C)(C)C)cc2-c2ccnc(NCCCNS(=O)(=O)c3ccc(C)cc3)n2)ccc1Cl | 80.5% | 78.3% | 54.7% | 100% | 92.3% | 58.1% | 83.1% | 68.3% | 72.7% | 101% |
| CN1CCN(Cc2ccc(NC(=O)c3cncc(C#Cc4cnn5cccnc45)c3)cc2C(F)(F)F)CC1 | 4.11% (active) | 17.5% | 62.4% | 29% | 36.2% | 30.8% | 17.7% | 23.8% | -33.3% (active) | 12.1% |
| CC(O)c1cc2ccccc2c(=O)o1 (stereo not given) | 103% | 105% | 110% | 99.6% | 103% | 95.2% | 97% | 97.9% | 97.3% | 101% |
| CN1CCN(c2nc(-c3csc(-c4ccccc4)n3)cc3ccccc23)CC1 | -48.6% (active) | -52% (active) | 70.5% | 66.1% | 36.7% | 28.9% | 58.7% | -38.4% (active) | -80.7% (active) | -25.2% (active) |
| COc1c(N2CC3CCCNC3C2)c(F)cc2c(=O)c(C(=O)N/N=C/c3ccccc3)cn(C3CC3)c12 (stereo not given) | 76.3% | 72.6% | 88.7% | 101% | 94.7% | 86.9% | 87.8% | 105% | 83.7% | 94.3% |
| COc1ccc(NC(=O)CSc2nnc(-c3ccc4nc(-c5ccc(OC)c(OC)c5)[nH]c4c3)o2)cc1OC | 108% | 105% | 100% | 113% | 112% | 102% | 88.3% | 92% | 98% | 97% |
| CN(C)CCN(C)c1ccc2ncc(C#Cc3cncc(C(=O)Nc4ccc(CN5CCN(C)CC5)c(C(F)(F)F)c4)c3)n2n1 | -25.2% (active) | -66.1% (active) | 47.9% | -11.3% (active) | 64.1% | 65.2% | 96.4% | 93% | -89% (active) | 105% |
